IL-1B inflam inh = inflammasome signaling inhibition, IL-1 beta readout; THP-1 LPS/ATP IL-1B secretion, AlphaLISA, 16 h; hits give low values; activity change, % at 57.5 µM; 360,000 tested, 4.7% active; AID 743279; in the data active = activity change below about -50%; inconclusive = mostly about -30% to -49%
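Secreted IL-1B measured by AlphaLISA bead assay after 16 h compound exposure of THP-1 cells; compounds (final up to 57.5 uM) added 1 h before LPS (250 ng/mL) and ATP (1.25 mM) stimulation; lower signal means less secretion.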
HT1080 IDH1KD tx = toxicity to HT-1080 IDH1 knockdown cells (counter line). HT-1080 IDH1 knockdown viability, ATP luminescence, 48 h. Potency, µM (top dose mostly 46.1 µM), actives largely listed as cytotoxic. 360,000 tested, 2% active. AID 686971
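In this qHTS, HT-1080 cells depleted of IDH1 are exposed for 48 h at 37 °C to compound titrations. Toxicity is scored from CellTiter-Glo luminescence, with DMSO as full viability and medium alone as none.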
HT1080-NT tox = kills 2HG-producing HT-1080-NT fibrosarcoma cells; 360,000 tested, 1.6% active; HT-1080-NT fibrosarcoma viability, CellTiter-Glo ATP luminescence, 48 h; Potency, µM (doses to about 46.1 µM), most hits filed as cytotoxic;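 also: NT is the 2HG producing partner of a matched IDH1 knockdown line; nearly all actives have a fitted effect of over 55% in size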
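A 48-hour cytotoxicity screen used HT-1080-NT cells plated 2 hours before compound delivery. ATP-based CellTiter-Glo luminescence measured viability, normalized to DMSO and no-cell controls.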
TDP1 cell CPT = growth inhibition of DT40 Tdp1-/-;hTDP1 cells with camptothecin (screen for TDP1 inhibitors); Potency, µM (doses to about 46.2 µM), actives largely listed as inhibitors; AID 686979; chicken DT40 Tdp1-/-;hTDP1 cells + 20 nM CPT, ATP luminescence, 48 h; 420,000 tested, 12% active; also: nearly all actives have a fitted effect of over 55% in size
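Chicken DT40 Tdp1-/- cells stably complemented with human TDP1 were seeded at 400 cells/well in medium containing 20 nM camptothecin, exposed to pin-transferred compounds, and grown at 37 °C for at least 48 hr. Viability was read as ATP luminescence.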
DT40 TDP1 no CPT = qHTS for Inhibitors of human tyrosyl-DNA phosphodiesterase 1 (TDP1): qHTS in cells in absence of CPT. DT40 Tdp1-/- hTDP1 cells, no CPT, ATP luminescence, 48 h. Potency, µM (highest dose often 46.2 µM), usual class: inhibitors. 420,000 tested, 15% active. AID 686978, 2013; also: nearly all actives have a fitted effect of over 55% in size
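Luminescent ATP content (CellTiter-Glo) served as the growth readout. Knockout chicken DT40 cells expressing human TDP1 were exposed to compounds without camptothecin for a minimum 48 hr at 37 °C.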
12-LOX inh = blocks human arachidonate 12S-lipoxygenase; 580,000 tested, 1.1% active; purified 12hLO, xylenol orange hydroperoxide absorbance; P18054; Potency, µM (top dose mostly 108 µM), most hits filed as inhibitors
Target sequence (P18054 whole entry, looked up): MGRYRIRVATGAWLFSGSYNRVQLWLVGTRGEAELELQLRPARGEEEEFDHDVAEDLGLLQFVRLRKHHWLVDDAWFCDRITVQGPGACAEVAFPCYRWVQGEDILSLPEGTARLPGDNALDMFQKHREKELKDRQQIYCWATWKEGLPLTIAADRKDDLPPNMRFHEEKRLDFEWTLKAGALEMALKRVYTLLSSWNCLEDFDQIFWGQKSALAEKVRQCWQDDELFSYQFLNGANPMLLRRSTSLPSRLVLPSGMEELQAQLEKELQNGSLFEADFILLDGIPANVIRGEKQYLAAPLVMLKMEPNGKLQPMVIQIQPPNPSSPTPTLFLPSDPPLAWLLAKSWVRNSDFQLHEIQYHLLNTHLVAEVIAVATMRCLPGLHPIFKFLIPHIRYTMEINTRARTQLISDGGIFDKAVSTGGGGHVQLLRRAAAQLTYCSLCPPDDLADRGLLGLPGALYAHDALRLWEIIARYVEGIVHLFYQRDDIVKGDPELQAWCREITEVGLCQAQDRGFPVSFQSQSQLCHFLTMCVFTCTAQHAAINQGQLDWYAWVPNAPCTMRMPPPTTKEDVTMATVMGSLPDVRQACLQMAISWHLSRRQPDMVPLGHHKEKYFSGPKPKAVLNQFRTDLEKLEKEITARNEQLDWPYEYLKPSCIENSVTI
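Hydroperoxide product was detected by ferrous iron/xylenol orange as the 573 to 405 nm absorbance ratio. Arachidonic acid at 40 uM (final) was turned over for 30 min at room temperature by 150 nM human 12hLO, pH 7.0 Hepes buffer, after 15 min compound preincubation.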
Of the large screens only hits and unclear results are named; the others gave an inactive call. The sample as a whole holds a higher share of hits than the screen did. Unless noted, calls follow the shape of the dose curve; as a rule, active = well fitted curve in the direction sought with a large enough effect; inconclusive = small, poorly fitted or top-dose-only effect, or another doubt; inactive = no such curve, though single readings can be large; an effect the other way counts as inactive or inconclusive.

Cc1cc(C)c2c(=O)n(CC(=O)NCCCN3CCN(c4ccccc4F)CC3)sc2n1	IL-1B inflam inh inconclusive, HT1080-NT tox inconclusive, TDP1 cell CPT 4.6µM, DT40 TDP1 no CPT 3.3µM (no result: 12-LOX inh)
C(=C\c1nc(-c2ccncc2)no1)/c1ccccc1	DT40 TDP1 no CPT 16µM
COc1ccc(N(C)S(=O)(=O)c2cccc(C(=O)OCC(=O)N(C)c3ccccc3)c2)cc1	TDP1 cell CPT inconclusive, DT40 TDP1 no CPT 21µM
O=C(Cn1c(=O)oc2cc(S(=O)(=O)NCc3ccccc3)ccc21)NCc1ccc(Cl)cc1	TDP1 cell CPT 13µM, DT40 TDP1 no CPT inconclusive, 12-LOX inh inconclusive (no result: IL-1B inflam inh, HT1080 IDH1KD tx, HT1080-NT tox)
COc1cccc(C(=O)N/N=C(\C)CC(=O)Nc2ccc(N(C)C)cc2)c1	IL-1B inflam inh -89, HT1080-NT tox inconclusive
Cc1ccccc1CNC(=O)C1CCCN(c2nnc(C)c3c(C)n(-c4ccccc4)nc23)C1 (stereo not given)	IL-1B inflam inh inconclusive, HT1080 IDH1KD tx inconclusive, HT1080-NT tox inconclusive, TDP1 cell CPT 23µM, DT40 TDP1 no CPT 18µM
N#CN(Cc1ccccc1)Cc1ccccc1	IL-1B inflam inh -64
COC(=O)C1=C(C)Nc2ncnn2C1c1ccc(OC(=O)c2ccccc2)cc1 (stereo not given)	TDP1 cell CPT 8.2µM, DT40 TDP1 no CPT inconclusive
Cc1noc(-c2cn(C3CCN(C(=O)c4cccc(F)c4)C3)nn2)n1 (stereo not given)	none (no result: IL-1B inflam inh, HT1080 IDH1KD tx, HT1080-NT tox, TDP1 cell CPT, DT40 TDP1 no CPT)
COc1ccccc1[C@@H]1CN(C(=O)CCc2ccncc2)C[C@H]1C(=O)O	none (no result: IL-1B inflam inh, HT1080 IDH1KD tx, HT1080-NT tox, TDP1 cell CPT, DT40 TDP1 no CPT)
Cc1cccc(N2CCN(CC(=O)NCc3ccc(Cl)cc3)CC2)c1C	IL-1B inflam inh -64, TDP1 cell CPT inconclusive, DT40 TDP1 no CPT 4.1µM, 12-LOX inh inconclusive
COc1ccc(CNCc2cc(OC)ccc2OC)cc1	TDP1 cell CPT inconclusive, DT40 TDP1 no CPT inconclusive, 12-LOX inh inconclusive
Cc1cc(Cl)n2nc(C)c(-c3ccc(Cl)cc3)c2n1	IL-1B inflam inh -98.6, HT1080 IDH1KD tx 18.4µM, HT1080-NT tox inconclusive, TDP1 cell CPT inconclusive, DT40 TDP1 no CPT inconclusive
CCN1C(=O)[C@H]2[C@@H](c3ccc(-c4ccc(F)cc4)c(OC)c3)N3CCC[C@@]3(C(=O)OC)[C@H]2C1=O	TDP1 cell CPT 8.2µM, DT40 TDP1 no CPT 8.2µM, 12-LOX inh inconclusive
COc1ccc(NC(=O)CN(C)C(=O)Cc2n[nH]c(=O)c3ccccc23)cc1	TDP1 cell CPT 9.2µM
CN1[C@@H](CCC(=O)NCc2ccco2)CNC(=O)[C@@H]2[C@H]1CCN2Cc1ccccn1	none (no result: IL-1B inflam inh, HT1080 IDH1KD tx, HT1080-NT tox, TDP1 cell CPT, DT40 TDP1 no CPT)
CC(c1nnc(-c2cccs2)o1)N(C)Cc1cccc(F)c1 (stereo not given)	none (no result: IL-1B inflam inh, HT1080 IDH1KD tx, HT1080-NT tox, TDP1 cell CPT, DT40 TDP1 no CPT)
CCc1nc2ccc(C(=O)NCCNC(C)=O)cn2c1N(C)Cc1ccc(OC)cc1	none
CNCc1ccc(-c2ccc(Cl)cc2)o1	none (no result: IL-1B inflam inh, HT1080 IDH1KD tx, HT1080-NT tox, TDP1 cell CPT, DT40 TDP1 no CPT)
O=C1CC(c2noc(COc3ccc(Cl)cc3)n2)CN1C1CCCCC1 (stereo not given)	none (no result: IL-1B inflam inh, HT1080 IDH1KD tx, HT1080-NT tox, TDP1 cell CPT, DT40 TDP1 no CPT)
CC1=C(C(=O)Nc2cccnc2)C(c2ccc(Cl)cc2)n2nc(SCc3ccccc3)nc2N1 (stereo not given)	none (no result: IL-1B inflam inh, HT1080 IDH1KD tx, HT1080-NT tox)
CCOc1ccc(CNS(=O)(=O)c2ccc(-c3coc(C)n3)cc2)cc1	TDP1 cell CPT inconclusive, DT40 TDP1 no CPT 18µM (no result: IL-1B inflam inh, HT1080 IDH1KD tx, HT1080-NT tox)
CCCCN(C)C(=O)Cc1c(OC)ccc2cc(Br)ccc12	TDP1 cell CPT 23µM, DT40 TDP1 no CPT 18µM
CCc1ccc(NC(=O)c2ccc3c(=O)n4c(nc3c2)CCCCC4)cc1	TDP1 cell CPT inconclusive, DT40 TDP1 no CPT inconclusive

Assay outcomes (PubChem BioAssay)
